Reference: PubChem BioAssay AID743255 (National Center for Advancing Translational Sciences (NCATS), 2014)
The whole screen tested about 390,000 compounds, of which about 910 (0.23%) were called active. Another 5% or so got no clear call; they are omitted. Calls follow the shape of the dose curve; as a rule, active = well fitted inhibition curve with a large enough effect; inconclusive = small, poorly fitted or top-dose-only effect; inactive = no such curve, though single readings can be large or run the other way. What follows is part of a selection rich in actives, with near analogues and random picks from the rest.

target: Ubiquitin carboxyl-terminal hydrolase 1 (Homo sapiens) (UniProt O94782); assay: Inhibitors of USP1/UAF1: Primary Screen; settings: recombinant USP1/UAF1, Ub-Rhodamine cleavage fluorescence; series mostly up to 57.1 µM; activity change, negative = inhibition: at the top concentration; also: nearly all actives have a fitted effect of over 60% in size
How it was run: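 High-throughput fluorogenic screen: 1nM USP1/UAF1 complex, Ub-Rho substrate 150nM final, 50mM HEPES pH 7.8 with 0.5mM EDTA, 0.1 mg/ml BSA, 1mM TCEP and 0.01% Tween-20.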
% is scaled to controls: 0 for no effect and ±100 for the full control effect; potency is read from the fitted curve at half-maximal effect.

Ubiquitin carboxyl-terminal hydrolase 1 (Homo sapiens), sequence (O94782 whole entry, looked up): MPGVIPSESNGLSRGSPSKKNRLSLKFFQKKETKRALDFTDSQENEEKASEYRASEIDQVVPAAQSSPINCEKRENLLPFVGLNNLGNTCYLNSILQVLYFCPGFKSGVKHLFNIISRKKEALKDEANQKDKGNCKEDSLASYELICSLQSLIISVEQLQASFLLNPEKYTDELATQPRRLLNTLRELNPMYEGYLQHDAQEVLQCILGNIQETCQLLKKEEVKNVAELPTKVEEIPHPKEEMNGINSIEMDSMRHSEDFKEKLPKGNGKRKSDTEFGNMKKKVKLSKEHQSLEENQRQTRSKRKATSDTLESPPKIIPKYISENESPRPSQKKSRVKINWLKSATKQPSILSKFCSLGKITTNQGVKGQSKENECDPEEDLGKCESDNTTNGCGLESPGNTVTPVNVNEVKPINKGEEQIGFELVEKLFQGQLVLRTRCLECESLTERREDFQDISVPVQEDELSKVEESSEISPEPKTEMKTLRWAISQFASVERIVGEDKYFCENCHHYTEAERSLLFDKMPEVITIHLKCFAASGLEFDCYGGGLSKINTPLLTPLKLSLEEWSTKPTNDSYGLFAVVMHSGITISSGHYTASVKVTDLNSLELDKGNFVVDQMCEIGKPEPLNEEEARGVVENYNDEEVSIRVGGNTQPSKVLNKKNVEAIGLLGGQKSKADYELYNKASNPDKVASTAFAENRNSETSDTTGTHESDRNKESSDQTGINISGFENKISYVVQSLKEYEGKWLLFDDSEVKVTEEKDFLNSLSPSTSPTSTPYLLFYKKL

| Compound | activity change, negative = inhibition | Potency |
| --- | --- | --- |
| CC1(OC(=O)C2CCCC2)C(=O)C=C2C=C(c3ccc(C#N)cc3)OC=C2C1=O (configuration not stated) | – | 31.6 µM (active) |
| C#CCOCCOCCOCCNc1nc(N2CCN(C(=O)C([C@@H](C)CC)n3cc(C(N)COC(=O)C(F)(F)F)nn3)CC2)nc(N2CCN(C(=O)[C@H](CCCCN)n3cc(C(N)CC(C)C)nn3)CC2)n1 (some centres not stated) | 7.14% (inactive) | – |
| CCOC(=O)c1cnc2c(C)cc(C)cc2c1Nc1ccc(N2CCOCC2)cc1 | -5.54% (inactive) | – |
| NC(=O)c1ccc(N2CCOCC2)nc1 | -9.85% (inactive) | – |
| O=C(NCC(c1cccnc1)N1CCc2ccccc21)c1cccc(C(F)(F)F)c1 (configuration not stated) | -8.98% (inactive) | – |
| CCCC(=O)Nc1cc(C(=O)NCc2ccc(OC)cc2)ccc1S(=O)(=O)c1ccc(Cl)cc1 | -8.93% (inactive) | – |
| CCCN(CCC)c1nc2c(C)cccn2c(=O)c1/C=C1/SC(=S)N(Cc2ccco2)C1=O | 123% (inactive) | – |
| O=C(CSCc1cnn(-c2ccccc2)c1-n1cccc1)NCc1ccccc1Br | -11.6% (inactive) | – |
| COc1ccc([N+](=O)[O-])cc1C1NN=C(c2cccc3ccccc23)S1 (configuration not stated) | -9.93% (inactive) | – |
| CCN1C(=O)c2ccccc2S(=O)c2ccc(C(=O)NCc3ccc(F)cc3)cc21 (configuration not stated) | -6.47% (inactive) | – |
| COc1cc(/C=C2/C(=O)NN(c3cccc(Cl)c3)C2=O)cc(Br)c1O | – | 28.2 µM (active) |
| Cc1ccc2c(c1)N(C(=O)Nc1ccc(Br)cc1F)CCO2 | -0.306% (inactive) | – |
| CCc1ccc2oc(-c3ccc(NC(=O)c4cc5ccccc5o4)cc3)nc2c1 | 0.213% (inactive) | – |
| CC1=C(C(=O)OCC(C)C)C(c2ccc(OCc3ccccc3)cc2)N2C(=O)CCSC2=N1 (configuration not stated) | -2.16% (inactive) | – |
| COc1ccc(-n2nc(C(=O)NCCc3ccc(Cl)cc3)c3c4ccccc4n(C)c3c2=O)cc1Cl | 0.794% (inactive) | – |
| COc1ccc(CCNC(=O)c2cc3cccc4c3n2CC(C)S4)c(OC)c1OC (configuration not stated) | -25.8% (inactive) | – |
| COc1ccccc1-c1cc(C(F)(F)F)nc(S(=O)(=O)CCCC(=O)Nc2ccc(F)cc2F)n1 | -27.7% (inactive) | – |
| COc1ccc(CCNC(=O)c2nn(C)c3c2CSc2ccccc2-3)cc1OC | -21.5% (inactive) | – |
| COc1ccc(CCNC(=O)c2cc(=O)c3c(C)cc(C)cc3o2)cc1OC | -23.3% (inactive) | – |
| Cc1cccc(N2CCN(C(=O)CCSCc3ccccc3F)CC2)c1C | -12.4% (inactive) | – |
| CCCN(CCC)C(=O)C1CCCN(c2ncnc3c2nc2n3CCCCC2)C1 (configuration not stated) | -8.4% (inactive) | – |
| COc1cc(C(=O)N2CCN(c3ccc(Nc4ccc(C)cc4)nn3)CC2)cc(OC)c1OC | -11.5% (inactive) | – |
| O=C(NCc1ccccc1)c1cc(-c2cccc(Cl)c2)on1 | -5.34% (inactive) | – |
| COC(=O)c1cc(NC(=O)CCc2c(C)nc3c4c(C)cc(C)nc4nn3c2C)cc(C(=O)OC)c1 | -2.6% (inactive) | – |
| C#CCOCCOCCOCCNc1nc(N2CCN(C(=O)CCCCCCCCCCNC(=O)[C@H]([C@@H](C)CC)n3cc(CCCCN=C(N)N)nn3)CC2)nc(N2CCN(C(=O)CCCCCCCCCCNC(=O)[C@H](CO)n3cc(CCCSC)nn3)CC2)n1 | – | 28.2 µM (active) |
| CCOc1ccccc1C(=O)NC1(C(F)(F)F)C(=O)Nc2c1c(=O)[nH]c(=O)n2-c1ccc(F)cc1 (configuration not stated) | -16.2% (inactive) | – |
| Cc1c(NC(=O)Nc2ccc(F)c(Cl)c2)c(=O)n(-c2ccccc2)n1C | -6.4% (inactive) | – |
